# Compounds without any hit were thinned out: in the full panel of roughly 79,000, 15% have a hit. A number with no mark means an inactive call. Activity calls are given as the source filed them. No stated cut-off is given here; in the data, active means growth inhibition above about 70%; inactive means the rest.
# Legend:
# [1] = NCI Yeast Anticancer Drug Screen. Data for the rad50 strain (AID 155);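 further: 0% = growth of vehicle-only cultures of the same strain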; details: S. cerevisiae rad50 strain growth inhibition, stronger effect = higher value
# How it was run: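 Inhibition values express reduced yeast growth in compound-treated cultures relative to vehicle-treated controls.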
# [2] = NCI Yeast Anticancer Drug Screen. Data for the mec2-1 strain (AID 157); details: S. cerevisiae mec2-1 strain, stronger effect = higher value
# How it was run: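 mec2-1 yeast strain, carrying an alteration in DNA damage repair or cell cycle control, was exposed to compounds; growth inhibition was measured relative to vehicle-treated controls.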
# [3] = NCI Yeast Anticancer Drug Screen. Data for the sgs1 mgt1 strain (AID 161);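 further: 0% = growth of cultures given vehicle only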; details: S. cerevisiae sgs1 mgt1 strain, stronger effect = higher value
# How it was run: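 This yeast growth screen uses a strain with defined DNA-repair lesions; compound-treated growth is compared with vehicle-treated growth.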
# [4] = NCI Yeast Anticancer Drug Screen. Data for the cln2 rad14 strain (AID 165);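 further: 0% = growth equal to vehicle treated cultures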; details: S. cerevisiae cln2 rad14 strain, stronger effect = higher value
# How it was run: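 Yeast carrying cln2 and rad14 alterations (cell cycle control and DNA damage repair) were exposed to compounds. Growth inhibition was measured against vehicle-treated controls.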
# [5] = NCI Yeast Anticancer Drug Screen. Data for the bub3 strain (AID 167); details: S. cerevisiae bub3 mutant strain, stronger effect = higher value
# How it was run: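 Steps: expose the mutant yeast strain to compound; grow alongside vehicle-treated cultures; measure growth; express inhibition against the vehicle cultures.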
# [6] = NCI Yeast Anticancer Drug Screen. Data for the mlh1 rad18 strain (AID 175); details: S. cerevisiae mlh1 rad18 strain growth inhibition, stronger effect = higher value
# How it was run: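 Growth inhibition of the yeast strain was measured after compound exposure and expressed relative to vehicle-treated controls. The strain carries defined defects in DNA damage repair.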
# [7] = at 5.0 µM (retest, dose inferred, filed as 0.5)
# [8] = at 50.0 µM (retest, dose inferred, filed as 5.0)
Compound,"growth inhibition [1, 7]","growth inhibition [1, 8]",growth inhibition ([1]; at 50.0 µM),"growth inhibition [2, 7]","growth inhibition [2, 8]",growth inhibition ([2]; at 50.0 µM),"growth inhibition [3, 7]","growth inhibition [3, 8]",growth inhibition ([3]; at 50.0 µM),"growth inhibition [4, 7]","growth inhibition [4, 8]",growth inhibition ([4]; at 50.0 µM),"growth inhibition [5, 7]","growth inhibition [5, 8]",growth inhibition ([5]; at 50.0 µM),"growth inhibition [6, 7]","growth inhibition [6, 8]",growth inhibition ([6]; at 50.0 µM)
O=C(c1ccc2ccccc2c1)N1CC1,-27%,23%,71.8% (active),-6%,-12%,-1.65%,-14%,5%,41.8%,-12%,57%,66.5%,2%,54%,58.9%,-24%,52%,63.2%
C/C1=C\[C@H](C)C[C@H](C)OC(=O)C[C@H](c2ccc(O)cc2)NC(=O)[C@@H](Cc2c(Br)[nH]c3ccccc23)N(C)C(=O)[C@H](C)NC(=O)[C@@H](C)C1,67%,98% (active),84.8% (active),88% (active),99% (active),81.3% (active),98% (active),99% (active),88.7% (active),97% (active),99% (active),81.5% (active),99% (active),99% (active),77.1% (active),82% (active),98% (active),80% (active)
O=c1oc2ccccc2c(O)c1C(C/C(CCN1CCCC1)=N/O)c1ccccc1 (configuration not stated),28%,28%,79.8% (active),22%,22%,81.7% (active),16%,16%,76.8% (active),-3%,-3%,64.2%,9%,9%,72.4% (active),10%,10%,79.2% (active)
CC(=O)[O][Sn]([c]1ccccc1)([c]1ccccc1)[c]1ccccc1,97% (active),99% (active),91.1% (active),99% (active),99% (active),93.4% (active),98% (active),98% (active),93.6% (active),90% (active),98% (active),92.8% (active),98% (active),96% (active),92.1% (active),100% (active),99% (active),91.4% (active)
CC(c1ccccc1)N1O[C@]12CC[C@@]1(C)C(CCCC13OCCO3)C2 (some centres not stated),88% (active),97% (active),92% (active),97% (active),99% (active),94% (active),36%,97% (active),92.2% (active),95% (active),98% (active),91.2% (active),94% (active),98% (active),91% (active),93% (active),97% (active),91.5% (active)
O=C1[O][Hg][c]2c1cccc2[N+](=O)[O-],99% (active),99% (active),99.2% (active),100% (active),100% (active),99.2% (active),100% (active),100% (active),99.4% (active),52%,98% (active),97.6% (active),100% (active),100% (active),99.4% (active),100% (active),99% (active),99.2% (active)
Clc1ccccc1C#[C][Hg][C]#Cc1ccccc1Cl,3%,34%,0.25%,3%,94% (active),5.95%,4%,95% (active),19.9%,1%,29%,-4.95%,-3%,92% (active),-9.2%,5%,76% (active),19.4%
[C-]#[O+].[C-]#[O+].[C-]#[O+].[C-]#[O+].[C-]#[O+].[Mo+2].[Mo+4].[c-]1[c-][c-][cH-][c-]1.[c-]1[c-][c-][cH-][c-]1.c1ccc([PH+](CC[PH+](c2ccccc2)c2ccccc2)c2ccccc2)cc1,82% (active),98% (active),90.5% (active),73% (active),99% (active),93% (active),91% (active),98% (active),92.3% (active),60%,98% (active),92% (active),84% (active),98% (active),92.3% (active),79% (active),98% (active),90.5% (active)
CC1CCCC[N-]1.CC1CCCC[N-]1.N#C[S-].N#C[S-].[Cd] (configuration not stated),20%,87% (active),93.2% (active),9%,52%,66.7%,12%,36%,70.7% (active),7%,69%,58%,10%,26%,67.7%,16%,39%,73% (active)
CC(=O)[CH-]C(C)=O.CC(=O)[CH-]C(C)=O.[O-]c1ccccc1.[O-]c1ccccc1.[Ti+4],25%,25%,40.3%,20%,20%,0.3%,19%,19%,11.4%,21%,21%,15.2%,6%,6%,7.05%,-9%,-9%,16.9%
CN(C)CCBr,86% (active),95% (active),38%,16%,92% (active),88.1% (active),61%,94% (active),92.9% (active),-1%,84% (active),64.2%,-10%,81% (active),55.6%,49%,95% (active),96.7% (active)
C[CH2][Sn]([CH2]C(=O)OC)([CH2]C(=O)OC)[c]1ccccc1,97% (active),97% (active),83.7% (active),98% (active),98% (active),89.2% (active),98% (active),98% (active),87.8% (active),86% (active),97% (active),84.7% (active),98% (active),98% (active),86% (active),97% (active),97% (active),90.8% (active)
CCOC(=O)c1[nH]cnc1/N=N/N(C)N,97% (active),98% (active),86.8% (active),99% (active),99% (active),92% (active),53%,87% (active),90.1% (active),28%,81% (active),89.2% (active),47%,88% (active),89.5% (active),97% (active),97% (active),90% (active)
CN(C)c1ccc(C2N(Cc3ccc(N(CCCl)CCCl)cc3)CCCN2Cc2ccc(N(CCCl)CCCl)cc2)cc1,1%,86% (active),52.5%,-18%,55%,5.2%,-1%,79% (active),76.7% (active),-1%,65%,-6.3%,0%,95% (active),3.5%,-1%,99% (active),32.9%
CC1=C(O)C(=O)C=C2C1=CC=C1[C@@]2(C)CC[C@@]2(C)[C@@H]3C[C@](C)(C(=O)O)CC[C@]3(C)CC[C@]12C,65%,96% (active),90% (active),74% (active),98% (active),93.5% (active),83% (active),99% (active),93.6% (active),92% (active),98% (active),91% (active),95% (active),99% (active),92.5% (active),74% (active),97% (active),84% (active)
Nc1nc(N)c(-c2ccc(Cl)c(Cl)c2)c(COc2cccc(CNS(=O)(=O)c3cccc(S(=O)(=O)F)c3)c2)n1,-6%,92% (active),89.5% (active),-4%,70% (active),92.4% (active),-1%,85% (active),66.2%,-15%,60%,77.2% (active),-4%,62%,88.8% (active),-3%,83% (active),96.3% (active)
CCOC(=O)C1C(O)=C(P(=O)(C2=C(O)C(C(=O)OCC)C(c3ccc(OC(C)=O)cc3)C(C(=O)O)C2=O)N(CCCl)CCCl)C(=O)C(C(=O)O)C1c1ccc(OC(C)=O)cc1 (configuration not stated),16%,86% (active),45.6%,1%,85% (active),71.8% (active),11%,95% (active),52%,-5%,73% (active),66.2%,-4%,90% (active),54.4%,20%,92% (active),61.2%
CC(=O)OCC12CC(O)C(C)=CC1OC1C(O)C(OC(C)=O)C2(C)C12CO2 (configuration not stated),8%,33%,91.8% (active),12%,36%,91% (active),13%,36%,90.3% (active),16%,39%,77.3% (active),8%,21%,91.8% (active),8%,37%,92.1% (active)
[C-]#[O+].[Cl][Sn]([Cl])[Cl].[Cl][Sn]([Cl])[Cl].[Pt].c1ccncc1,-11%,97% (active),56.2%,9%,95% (active),54.8%,3%,98% (active),75.3% (active),3%,78% (active),41.8%,-13%,47%,62.1%,-1%,98% (active),70.5% (active)

# Reference: PubChem BioAssay (NCI)
